Experimental data from PubChem BioAssay (NCATS).
Results filed as inconclusive are left out. Entries that show only a call come without a potency. Values without a mark were called inactive. The source made the active and inactive calls. Calls come from the whole dose curve; as a rule, active = well fitted curve in the direction sought with a large enough effect; inconclusive = small, poorly fitted or top-dose-only effect, or another doubt; inactive = no such curve, though single readings can be large; an effect the other way counts as inactive or inconclusive.

How the values were obtained:
[1] = molecular target: Rap guanine nucleotide exchange factor 3 (Homo sapiens) (UniProt O95398); assay: Confirmatory qHTS for antagonist of cAMP-regulated guanine nucleotide exchange factor 3 (EPAC1) (AID 1645880); details: EPAC1 Rap1B-BODIPY-GDP exchange, fluorescence; activity, negative = inhibition: at 115 µM (top of the series); note: nearly all actives have a fitted effect of over 55% in size
Procedure, shortened: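 Nucleotide exchange uses 100 nM EPAC1, 250 nM RAP1B-BODIPY-GDP and 50 uM GDP, with compounds in a concentration-titration series. After 5 min at room temperature, fluorescence (480 nm ex/540 nm em) is read every 5 min for 30 min. Data are normalized to control ATA and DMSO.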

[2] = molecular target: Rap guanine nucleotide exchange factor 3 (Homo sapiens) (UniProt O95398); assay: Confirmatory qHTS for agonist of cAMP-regulated guanine nucleotide exchange factor 3 (EPAC1) (AID 1645881); details: EPAC1 Rap1B BODIPY-GDP exchange fluorescence; series mostly up to 154 µM; note: nearly all actives have a fitted effect of over 75% in size;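 for activation: EPAC1 catalysed release of BODIPY-GDP from Rap1B seen as fluorescence loss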
[3] = molecular target: Rap guanine nucleotide exchange factor 4 (Homo sapiens) (UniProt Q8WZA2); assay: Confirmatory qHTS for agonist of cAMP-regulated guanine nucleotide exchange factor 4 (EPAC2) (AID 1645884); details: EPAC2 GEF activity, Rap1B-BODIPY-GDP fluorescence; series mostly up to 154 µM;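 note: nucleotide exchange releases bodipy-GDP from Rap1 and this lowers its fluorescence; nearly all actives have a fitted effect of over 65% in size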
[4] = molecular target: Rap guanine nucleotide exchange factor 4 (Homo sapiens) (UniProt Q8WZA2); assay: Confirmatory qHTS for antagonist of cAMP-regulated guanine nucleotide exchange factor 4 (EPAC2) (AID 1645885); details: EPAC2 Rap1B-BODIPY-GDP exchange fluorescence, biochemical; series mostly up to 12.7 µM; note: nearly all actives have a fitted effect of over 25% in size
[5] = molecular target: Rap guanine nucleotide exchange factor 3 (Homo sapiens) (UniProt O95398); assay: Counterscreen qHTS for agonist of cAMP-regulated guanine nucleotide exchange factor 3 (EPAC1) (AID 1645889); details: EPAC1 Rap1B-BODIPY-GDP exchange, fluorescence; series mostly up to 154 µM; note: nearly all actives have a fitted effect of over 40% in size
Procedure, shortened: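 Measured: fluorescence of BODIPY-GDP bound to Rap1B, which falls as exchange proceeds. Conditions include 50 uM competing GDP, 5 and 30 min reads, and a later cAMP challenge for antagonist detection.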
Potency is the fitted concentration of half-maximal effect.

Rap guanine nucleotide exchange factor 4 (Homo sapiens), sequence (Q8WZA2 whole entry, looked up): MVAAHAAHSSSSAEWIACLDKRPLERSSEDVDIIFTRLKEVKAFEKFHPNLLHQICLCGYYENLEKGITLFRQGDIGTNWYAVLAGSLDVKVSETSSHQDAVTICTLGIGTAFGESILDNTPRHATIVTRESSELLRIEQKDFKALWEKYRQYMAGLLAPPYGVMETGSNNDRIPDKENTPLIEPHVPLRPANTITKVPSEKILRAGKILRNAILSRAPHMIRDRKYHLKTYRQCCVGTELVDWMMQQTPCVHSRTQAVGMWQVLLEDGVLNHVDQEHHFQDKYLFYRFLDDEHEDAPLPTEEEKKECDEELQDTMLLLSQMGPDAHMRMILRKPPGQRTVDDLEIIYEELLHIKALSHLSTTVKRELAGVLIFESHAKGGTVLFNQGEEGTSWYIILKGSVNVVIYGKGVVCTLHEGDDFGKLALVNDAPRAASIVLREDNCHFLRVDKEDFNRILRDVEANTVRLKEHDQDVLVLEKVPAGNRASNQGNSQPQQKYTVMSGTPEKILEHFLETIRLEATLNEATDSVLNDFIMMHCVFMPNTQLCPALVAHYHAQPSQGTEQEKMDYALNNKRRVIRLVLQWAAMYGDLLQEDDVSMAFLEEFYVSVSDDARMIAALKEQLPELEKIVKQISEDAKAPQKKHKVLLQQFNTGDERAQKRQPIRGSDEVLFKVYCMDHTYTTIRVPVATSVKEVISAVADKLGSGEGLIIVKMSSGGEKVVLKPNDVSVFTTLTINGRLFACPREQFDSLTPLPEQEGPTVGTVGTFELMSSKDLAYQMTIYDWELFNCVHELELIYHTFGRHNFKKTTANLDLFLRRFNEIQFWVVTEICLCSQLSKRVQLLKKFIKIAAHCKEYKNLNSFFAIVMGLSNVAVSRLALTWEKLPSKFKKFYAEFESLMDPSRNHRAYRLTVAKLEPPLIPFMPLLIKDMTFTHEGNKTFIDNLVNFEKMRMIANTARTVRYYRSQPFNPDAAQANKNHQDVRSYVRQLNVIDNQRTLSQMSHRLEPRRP
Rap guanine nucleotide exchange factor 3 (Homo sapiens), sequence (O95398 whole entry, looked up): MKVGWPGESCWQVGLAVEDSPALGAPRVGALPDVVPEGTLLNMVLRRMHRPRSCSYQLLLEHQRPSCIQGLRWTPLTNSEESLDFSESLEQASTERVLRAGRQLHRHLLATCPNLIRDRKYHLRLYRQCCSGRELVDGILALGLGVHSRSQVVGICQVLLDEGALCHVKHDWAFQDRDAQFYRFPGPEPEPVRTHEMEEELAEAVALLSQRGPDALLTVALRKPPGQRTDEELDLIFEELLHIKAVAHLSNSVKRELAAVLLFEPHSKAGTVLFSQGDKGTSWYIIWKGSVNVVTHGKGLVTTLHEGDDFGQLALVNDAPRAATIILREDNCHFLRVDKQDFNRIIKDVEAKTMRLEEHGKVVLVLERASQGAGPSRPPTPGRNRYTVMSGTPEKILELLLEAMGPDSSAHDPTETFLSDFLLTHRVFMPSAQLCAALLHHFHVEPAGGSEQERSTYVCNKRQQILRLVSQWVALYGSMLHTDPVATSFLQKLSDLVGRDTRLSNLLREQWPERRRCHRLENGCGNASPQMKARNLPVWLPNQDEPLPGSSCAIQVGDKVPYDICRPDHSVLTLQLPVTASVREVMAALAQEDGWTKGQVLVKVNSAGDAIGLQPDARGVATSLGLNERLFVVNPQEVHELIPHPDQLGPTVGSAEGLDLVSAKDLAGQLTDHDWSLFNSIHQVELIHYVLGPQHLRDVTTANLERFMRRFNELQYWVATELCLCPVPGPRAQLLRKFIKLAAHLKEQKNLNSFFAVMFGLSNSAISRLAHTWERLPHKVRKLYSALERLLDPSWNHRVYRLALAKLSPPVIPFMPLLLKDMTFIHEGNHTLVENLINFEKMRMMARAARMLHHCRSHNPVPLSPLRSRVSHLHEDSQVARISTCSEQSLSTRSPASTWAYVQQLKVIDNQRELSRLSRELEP

Compound: COc1ccc(C(CC(=O)N2CCCC2)c2ccc(F)cc2)cc1 (stereo not given)
- Potency [1]: inactive
- Potency [2]: inactive
- activation [3]: 0% [at 17.1 µM, percent relative to cAMP agonist control]
- Potency [4]: inactive
- activation [5]: 0.37% [at 30.8 µM]

Compound: COc1cc(CN2CCN(C(=O)CC(C)C)CC2)c([N+](=O)[O-])cc1OC
- Potency [1]: inactive
- Potency [2]: inactive
- activation [3]: 2.13% [at 17.1 µM, percent relative to cAMP agonist control]
- Potency [4]: inactive
- activation [5]: 8.51% [at 30.8 µM]

Compound: CCOc1ccc2oc(C(=O)N(C)CC(=O)Nc3ccc(OCC)c(OCC)c3)c(C)c2c1
- Potency [1]: inactive
- Potency [2]: inactive
- Potency [3]: inactive
- Potency [4]: inactive
- Potency [5]: inactive

Compound: Cc1ccc2oc(=O)c(/C=C(\O)c3cccs3)nc2c1
- Potency [1]: inactive
- Potency [2]: 100 µM (active)
- Potency [3]: 89.1 µM (active)
- Potency [4]: 23.9 µM (active)
- Potency [5]: 39.8 µM (active)

Compound: Cc1ccc(CNC(=O)c2ccc3c(c2)nc(C)n3-c2cccc(F)c2)cc1
- Potency [1]: inactive
- Potency [2]: inactive
- Potency [3]: inactive
- Potency [4]: inactive
- Potency [5]: inactive

Compound: COc1ccc(-c2c(-c3ccccc3OC)oc3ccccc23)cn1
- Potency [1]: inactive
- Potency [2]: inactive
- activation [3]: 1.88% [at 17.1 µM, percent relative to cAMP agonist control]
- Potency [4]: inactive
- activation [5]: 7.21% [at 30.8 µM]

Compound: CCOc1ccc(/C=C2\SC(=S)N(NS(=O)(=O)c3ccc(C)cc3)C2=O)cc1OC
- Potency [1]: 56.2 µM (active)
- Potency [2]: inactive
- activation [3]: 5.33% [at 17.1 µM, percent relative to cAMP agonist control]
- Potency [4]: inactive
- activation [5]: -1.1% [at 30.8 µM]

Compound: CCn1cc(SCC(=O)NCc2ccc3c(c2)OCO3)c2ccccc21
- Potency [1]: inactive
- Potency [2]: inactive
- activation [3]: 0% [at 17.1 µM, percent relative to cAMP agonist control]
- Potency [4]: inactive
- activation [5]: 20.3% [at 30.8 µM]

Compound: COC(=O)Cc1c(C)c2ccc(OC(=O)c3ccco3)cc2oc1=O
- Potency [1]: inactive
- Potency [2]: inactive
- activation [3]: 7.89% [at 17.1 µM, percent relative to cAMP agonist control]
- Potency [4]: inactive
- activation [5]: 4.06% [at 30.8 µM]

Compound: CCC(Sc1nncn1C)C(=O)Nc1nnc(-c2ccc(Cl)cc2)s1 (stereo not given)
- Potency [1]: inactive
- Potency [2]: inactive
- activation [3]: 5.37% [at 17.1 µM, percent relative to cAMP agonist control]
- Potency [4]: inactive
- activation [5]: -0.401% [at 30.8 µM]

Compound: CC(C)c1ccc(NC(=O)COC(=O)C2=COCCO2)cc1
- Potency [1]: inactive
- Potency [2]: inactive
- activation [3]: -5.53% [at 17.1 µM, percent relative to cAMP agonist control]
- Potency [4]: inactive
- activation [5]: 17.9% [at 30.8 µM]

Compound: Cc1ccc2oc(=O)n(CCCOc3ccccc3Cl)c2c1
- Potency [1]: inactive
- Potency [2]: inactive
- Potency [3]: inactive
- Potency [4]: inactive
- Potency [5]: inactive

Compound: CCOc1cc(/C=C2/SC(=S)NC2=O)ccc1OC(=O)c1ccco1
- Potency [1]: 37.9 µM (active)
- Potency [2]: inactive
- Potency [3]: inactive
- Potency [4]: 16.9 µM (active)
- Potency [5]: inactive

Compound: COc1cc(C(=O)NCC(=O)N/N=C(\C)Cc2ccccc2)cc(OC)c1OC
- Potency [1]: inactive
- Potency [2]: inactive
- Potency [3]: inactive
- Potency [4]: inactive
- Potency [5]: inactive

Compound: O=C(O)CN1C(=O)/C(=C\c2ccccc2OCc2ccc(Cl)cc2)SC1=S
- Potency [1]: 37.9 µM (active)
- Potency [2]: inactive
- Potency [3]: inactive
- Potency [4]: 42.6 µM (active)
- Potency [5]: inactive

Compound: Cc1ccc(-c2ccc(CCC(=O)O)n2-c2ccc(C(C)C)cc2)cc1
- Potency [1]: 75.7 µM (active)
- Potency [2]: inactive
- Potency [3]: inactive
- Potency [4]: inactive
- Potency [5]: inactive

Compound: Cc1cc2ccccn2c1C(=O)c1cccc(F)c1
- Potency [1]: inactive
- Potency [2]: inactive
- Potency [3]: inactive
- Potency [4]: inactive
- Potency [5]: inactive

Compound: Cc1cc(C)n(CCOc2ccc(Br)cc2)n1
- Potency [1]: inactive
- Potency [2]: inactive
- activation [3]: 1.04% [at 17.1 µM, percent relative to cAMP agonist control]
- Potency [4]: inactive
- activation [5]: 4.02% [at 30.8 µM]

Compound: Cc1ccc(C)c(-n2c(CCC(=O)O)ccc2-c2ccc(Cl)cc2)c1
- Potency [1]: inactive
- Potency [2]: inactive
- Potency [3]: inactive
- Potency [4]: inactive
- Potency [5]: inactive

Compound: CCCCCn1c(CCNC(=O)c2cccc(C)c2)nc2ccccc21
- Potency [1]: inactive
- Potency [2]: inactive
- Potency [3]: inactive
- Potency [4]: inactive
- Potency [5]: inactive

Compound: COc1ccc(N2CCOCC2)c(NC(=O)c2cccc3ccccc23)c1
- Potency [1]: inactive
- Potency [2]: inactive
- activation [3]: 5.58% [at 17.1 µM, percent relative to cAMP agonist control]
- Potency [4]: inactive
- activation [5]: 22.6% [at 30.8 µM]

Compound: COc1ccc(N2CCN(CCCNC(=O)c3ccc4nc(CCc5ccccc5)oc4c3)CC2)cc1
- Potency [1]: inactive
- Potency [2]: inactive
- Potency [3]: inactive
- Potency [4]: inactive
- Potency [5]: inactive

Compound: Cc1cc(/C=C2\SC(=S)NC2=O)cc(C)c1O
- Potency [1]: 33.8 µM (active)
- Potency [2]: inactive
- Potency [3]: inactive
- Potency [4]: 0.675 µM (active)
- Potency [5]: inactive

Compound: O=C(NCCS(=O)(=O)N1CCc2ccccc2C1)c1ccccc1
- Potency [1]: inactive
- Potency [2]: inactive
- Potency [3]: inactive
- Potency [4]: inactive
- Potency [5]: inactive

Compound: CC1(Cc2ccccc2OC(F)(F)F)C(=O)Nc2ccc(-c3ccsc3)cc21 (stereo not given)
- Potency [1]: 42.6 µM (active)
- Potency [2]: inactive
- Potency [3]: inactive
- Potency [4]: 33.8 µM (active)
- Potency [5]: inactive

Compound: CCOc1ccc(CNC(=O)c2ccccc2NC(=O)c2nsc3ccccc23)cc1
- Potency [1]: inactive
- Potency [2]: inactive
- Potency [3]: inactive
- outcome [4]: inactive [at 12.7 µM]
- Potency [5]: inactive

Compound: Cn1/c(=N\NC(=O)C2CCCCC2)sc2ccccc21
- Potency [1]: inactive
- Potency [2]: inactive
- Potency [3]: inactive
- Potency [4]: inactive
- Potency [5]: inactive

Compound: Cc1ccc(C)c(NC(=O)COC(=O)COc2cccc3c2OC(C)(C)C3)c1
- Potency [1]: inactive
- Potency [2]: inactive
- activation [3]: -3.91% [at 17.1 µM, percent relative to cAMP agonist control]
- Potency [4]: inactive
- activation [5]: 3.82% [at 30.8 µM]

Compound: Cc1csc(N=Nc2ccc(N(C)C)cc2)[n+]1[O-]
- Potency [1]: 67.5 µM (active)
- Potency [2]: inactive
- Potency [3]: inactive
- Potency [4]: 37.9 µM (active)
- Potency [5]: inactive

Compound: CC1CC1c1ccc(/C=C(\C#N)C(=O)Nc2ccc(Cl)cc2)o1 (stereo not given)
- Potency [1]: inactive
- Potency [2]: inactive
- Potency [3]: inactive
- Potency [4]: inactive
- Potency [5]: inactive

Compound: CCC(Oc1ccccc1)C(=O)Nc1ccccc1N1CCCCC1 (stereo not given)
- Potency [1]: inactive
- Potency [2]: inactive
- Potency [3]: inactive
- Potency [4]: inactive
- Potency [5]: inactive

Compound: CCc1ccc([C@@H]2CC=C(C(=O)O)[C@H](c3ccc(C(C)(C)C)cc3)N2S(=O)(=O)c2ccc(C)cc2)cc1
- Potency [1]: 37.9 µM (active)
- Potency [2]: inactive
- Potency [3]: inactive
- Potency [4]: 37.9 µM (active)
- Potency [5]: inactive

Compound: Cc1ccc(CNC(=O)c2c[nH]n3c(=O)c(Cc4ccc(F)cc4Cl)c(C)nc23)cc1
- Potency [1]: 67.5 µM (active)
- Potency [2]: inactive
- Potency [3]: inactive
- Potency [4]: inactive
- Potency [5]: inactive

Compound: CCCOc1ccc(/C(O)=C2/C(=O)C(=O)N(c3ccccn3)C2c2ccc(OC)cc2)cc1C (stereo not given)
- Potency [1]: 33.8 µM (active)
- Potency [2]: inactive
- Potency [3]: inactive
- Potency [4]: inactive
- Potency [5]: inactive

Compound: Cn1c(N)c(C(=O)COC(=O)CCOc2ccc(C(C)(C)C)cc2)c(=O)n(C)c1=O
- Potency [1]: inactive
- Potency [2]: inactive
- Potency [3]: inactive
- Potency [4]: inactive
- Potency [5]: inactive

Compound: Cc1ccc(-c2nnc(Nc3ccc4c(c3)nc(C)n4C)c3ccccc23)cc1
- Potency [1]: inactive
- Potency [2]: inactive
- activation [3]: 2.89% [at 17.1 µM, percent relative to cAMP agonist control]
- Potency [4]: inactive
- activation [5]: 12% [at 30.8 µM]

Compound: O=[N+]([O-])c1ccc(N/N=C2/CCCCC2c2ccccn2)cc1 (stereo not given)
- Potency [1]: inactive
- Potency [2]: inactive
- activation [3]: 2.03% [at 17.1 µM, percent relative to cAMP agonist control]
- Potency [4]: inactive
- activation [5]: -3.04% [at 30.8 µM]

Compound: O=C1C(Cc2ccccc2)SC(=Nc2ccccc2)N1c1ccccc1 (stereo not given)
- Potency [1]: inactive
- Potency [2]: inactive
- activation [3]: 1.92% [at 17.1 µM, percent relative to cAMP agonist control]
- Potency [4]: inactive
- activation [5]: 18.1% [at 30.8 µM]

Compound: Cc1nc2c(C(=O)NCCc3ccc(Cl)cc3)c[nH]n2c(=O)c1Cc1ccccc1F
- Potency [1]: 84.9 µM (active)
- Potency [2]: inactive
- Potency [3]: inactive
- Potency [4]: inactive
- Potency [5]: inactive

Compound: CC(=O)/C(C#N)=C1\NC(=O)C(Cc2cc(Cl)ccc2Cl)S1 (stereo not given)
- Potency [1]: 44.7 µM (active)
- Potency [2]: inactive
- activation [3]: 4.95% [at 17.1 µM, percent relative to cAMP agonist control]
- Potency [4]: inactive
- activation [5]: 2.87% [at 30.8 µM]
